Pf apPOL inh: Pf-apPOL DNA polymerase inhibition. AID 1794808. Recombinant Pf-apPOL, molecular beacon fluorescence, 1.5 h. 210,000 tested, 0.25% active. inhibition, % at 10 µM
mHTT CaM bind: mHTT-calmodulin interaction abrogation. P42858. AlphaScreen His-mHTT/GST-CaM binding, luminescence. inhibition, % at 15 µM. 190,000 tested, 3.6% active. AID 1671202;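 further: 0% = both proteins with DMSO and 100% = one protein alone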
Numbers without * were called inactive; i = inactive; . = no result shown; ! = a repeat was not active. Only some compounds are listed: those with a hit (about 3.5% of all), similar ones and a draw of the others. No stated cut-off is given here; in the data, active means inhibition above about 50%; inactive means the rest.

SMILES	Pf apPOL inh	mHTT CaM bind
CCCCCCn1c(SCC(O)CO)nc2c1c(=O)[nH]c(=O)n2C (centres undefined)	3	5
Cc1ccc(SCCCC(=O)N2CCNC(=O)C2C)cc1 (centres undefined)	-9	-6
O=C1NC(=O)C(=Cc2ccc(Oc3ccc([N+](=O)[O-])cn3)cc2)C(=O)N1	-2	15
C=CCNC(=O)c1oc2ccc(S(=O)(=O)N3CC(C)CC(C)C3)cc2c1C (centres undefined)	-14	77*
O=C(c1cccc(Br)c1)N1N=C(C(F)(F)F)CC1(O)c1cccnc1 (centres undefined)	3	3
COc1ccc(N2CC(c3nnc(NC(=O)c4ccc(OC)c(Cl)c4)o3)CC2=O)cc1 (centres undefined)	-3	-5
Cc1ccc(C2C3=C(Nc4ncnn42)c2ccccc2OC3c2cccc(F)c2)cc1 (centres undefined)	-7	53*
CCCCN1C(=O)c2cccc3c(NC(=O)c4cc(C)n(C)n4)ccc1c23	-3	-4
COCCCNC(=O)CCC(=O)N1CCCn2nc(-c3cn(C)c4ccccc34)cc21	2	20
CCN(CC)c1ccc(/C=c2\sc3nc(-c4ccc(OC)cc4)nn3c2=O)cc1	4	-1
CCSc1nnc(NC(=O)CSc2nnc(CNC(=O)c3ccco3)o2)s1	5	-9
Cc1c(-c2noc(C(=O)NCCC(C)C)n2)oc2c(C)cccc12	0	-7
COc1c(S(=O)(=O)n2nnc3ccccc32)ccc(Cl)c1Cl	-7	87*!
O=C(Nc1nc(-c2cc3ccccc3oc2=O)cs1)c1ccc(Br)s1	75*	-8
COc1cc(/C=C2\C(=O)NN(c3ccc(C)c(Cl)c3)C2=O)cc(OC)c1OC	-4	33
O=C(CCNc1ccc(F)c(Cl)c1)c1ccccc1	12	-7
N#CC1=C(N)OC2=C(C(=O)CC(c3ccccc3)C2)C1c1ccc(Cl)cc1 (centres undefined)	-8	-2
COCc1cc(CN2CCCCC2)c(O)c2ncccc12	2	100*
O=C1NC(=O)C(=Cc2cccn2-c2ccccc2)C(=O)N1	0	7
CC(C)(C)C(=O)N1CCN(Cc2ccc3c(c2)OCO3)CC1	-10	.
COc1cc(OC)c(/C=N/NC(N)=S)cc1Br	.	i
Cc1ccc(C2C3=C(Nc4ncnn42)c2ccccc2OC3c2ccc(F)cc2)cc1 (centres undefined)	-5	51*
Cc1noc(C)c1CCC(=O)N1CCC(Nc2cccnc2)C1 (centres undefined)	-2	-3
COc1ccc(C(=O)/C=C/Nc2ccccc2[N+](=O)[O-])cc1	6	15
O=c1[nH]c2ccc(Cl)cc2c(-c2ccccc2)c1Sc1ncn[nH]1	-4	5
SMILES	Pf apPOL inh	mHTT CaM bind
CCCCN1CCN(C(=O)c2cn3cc(Cl)ccc3n2)CC1	-9	-2
OC(CCN1CCCCC1)c1ccc(-c2ccccc2)cc1 (centres undefined)	-4	.
O=C(Nc1ccc(Cl)c(Cl)c1)N1CCN(c2ncccc2C(F)(F)F)CC1	-3	-8
COC1CCCc2oc(-c3ccsc3)c(C#CCO)c21 (centres undefined)	8	52*
NS(=O)(=O)c1ccc2c(c1)C1C=CCC1C(c1ccc(Cl)cc1Cl)N2 (centres undefined)	-2	79*
Cn1c(=O)c([N+](=O)[O-])c(N2CCN(CCOc3ccc(Cl)cc3)CC2)c2ccccc21	-5	41
CC1(C)C2CCC1(C)C(OCC(O)CN1CCN(Cc3ccc(Cl)cc3)CC1)C2 (centres undefined)	-4	100*
CCc1onc(C)c1C1CCCN1C(=O)Nc1cccc(OC)c1 (centres undefined)	-1	-4
Cn1cc(C(=O)N2CCCC2)cc(NC(=O)C23CC4CC(CC(C4)C2)C3)c1=O	-2	16
COc1nccnc1NS(=O)(=O)c1ccc(NC(=O)c2ccccc2Cl)cc1	-8	18
Cn1c(COc2ccccc2)nn(C2c3ccccc3Oc3ccccc32)c1=S	.	54*
CC(=O)OC[C@H](NC(=O)[C@H](Cc1c[nH]c2ccccc12)NC(=O)OC(C)(C)C)[C@@H]1O[C@H](N2C=CC(=O)NC(=O)N2)[C@@H](OC(C)=O)[C@H]1OC(C)=O	-4	17
CN(CC(O)COc1ccc2c(c1)CCC2)C1CCCCC1 (centres undefined)	-4	2
CCC(C)NC(=O)c1c[nH]n2c(=O)c(Cc3ccccc3Cl)c(C)nc12 (centres undefined)	-4	59*
c1ccc(-c2n[nH]c(C3CCCN3Cc3ccco3)n2)cc1 (centres undefined)	3	33
O=S(=O)(c1cccn2cnnc12)N(Cc1ccc(F)cc1)c1ccc(F)cc1	25	32
CC1=NN(c2ccccc2)C(=O)C1C1c2ccccc2Oc2ccccc21 (centres undefined)	-8	4
COc1cc(C(CC(=O)N2CCCC2)c2c(OC)cc(OC)c3ccc(=O)oc23)cc(OC)c1OC (centres undefined)	-1	14
N#CC1=C(N)Oc2cc(N)ccc2C1c1ccc(Cl)cc1 (centres undefined)	-3	16
O=C(O)C(Cc1ccccc1)N1C(=O)C2C3c4ccccc4C(c4ccccc43)C2C1=O (centres undefined)	-2	9
O=C(NCC1(c2ccccc2)CCOCC1)c1c(F)cccc1Cl	-4	-16
CCOc1cc(-c2ccc(SC)cc2)cc(=O)c2c(C)oc(C)c12	4	70*
Cc1nnc(C)c2c(C)n(-c3ccc(N)cc3)c(C)c12	-2	55*
NCCNc1ccc([N+](=O)[O-])cc1C(=O)Nc1cccc(Cl)c1	12	28
CCCC(=O)NC(c1ccc(OC)c(OC)c1)c1cc(Cl)c2cccnc2c1O (centres undefined)	-50	25
SMILES	Pf apPOL inh	mHTT CaM bind
CC(O)(CNC(=O)C1(c2cccs2)CCCC1)c1ccc2c(c1)OCO2 (centres undefined)	-5	-9
CC(=O)c1cc(C#N)c(SC/C=C/c2ccccc2)nc1C	-19	97*
COc1ccc(C(=O)Nc2ccc(N3CCCC3)cc2)cc1OC	-9	7
Nc1ccc(-c2ccc(S(=O)(=O)c3cccc(N)c3)cc2N)cc1	4	69*
CCOc1ccc(N=C2C(=O)N(CN3CCCC(C)C3)c3ccccc32)cc1 (centres undefined)	-1	10
COc1ccc(C)cc1NC(=O)C1c2cc(OC)c(OC)cc2C(=O)N2CCc3ccccc3C12 (centres undefined)	-8	57*
COc1ccc(-c2cc3n(n2)CCCN(S(=O)(=O)c2ccc(NC(C)=O)cc2)C3)cc1	-8	5
CCCCC(C(=O)O)N1C(=O)C(=Cc2cc(OC)c(OC)c(OC)c2)SC1=S (centres undefined)	-64	55*
Cc1ccc2n1CCN(C(=O)Nc1cccc(C(F)(F)F)c1)C2C(C)C (centres undefined)	-3	74*
CC(C)C[C@@H](COCc1cccc(Cl)c1)N1CCN(C(=O)c2cccc(C(F)(F)F)c2)CCC1=O	-3	87*!
O=C(Nc1nc(-c2ccccn2)cs1)c1ccc(S(=O)(=O)N2CCc3ccccc32)cc1	2	97*
COc1ccc(CN2CCc3c([nH]c4ccccc34)C2)cc1C	-3	36
CC(C)(C)c1cc2c3c(cc(C(C)(C)C)cc3c1)CC2	3	.
c1ccc(OCCC2CCNCC2)cc1	-4	-2

Source: PubChem BioAssay (University of Kansas High Throughput Screening Laboratory)
